Results published in article PMC7862700, “An all-to-all approach to the identification of sequence-specific readers for epigenetic DNA modifications on cytosine”.

How the values were obtained:
Experiment in all cases: DAPPL (digital affinity profiling via proximity ligation, sequencing); 10 mM Tris-HCl pH 7.5, 50 mM NaCl, 1 mM DTT, 4% glycerol, room temperature, 30 min; GST-TFs on glutathione beads, 16-mer random dsDNA library, 0.1% formaldehyde crosslink after washing; high values mean tight binding
FLI1 = molecular target: T1, FLI1 (Homo sapiens, UniProt Q01543 1-452); settings: protein: recombinant; tags: N-terminal GST; dsDNA, one strand shown
T1 sequence: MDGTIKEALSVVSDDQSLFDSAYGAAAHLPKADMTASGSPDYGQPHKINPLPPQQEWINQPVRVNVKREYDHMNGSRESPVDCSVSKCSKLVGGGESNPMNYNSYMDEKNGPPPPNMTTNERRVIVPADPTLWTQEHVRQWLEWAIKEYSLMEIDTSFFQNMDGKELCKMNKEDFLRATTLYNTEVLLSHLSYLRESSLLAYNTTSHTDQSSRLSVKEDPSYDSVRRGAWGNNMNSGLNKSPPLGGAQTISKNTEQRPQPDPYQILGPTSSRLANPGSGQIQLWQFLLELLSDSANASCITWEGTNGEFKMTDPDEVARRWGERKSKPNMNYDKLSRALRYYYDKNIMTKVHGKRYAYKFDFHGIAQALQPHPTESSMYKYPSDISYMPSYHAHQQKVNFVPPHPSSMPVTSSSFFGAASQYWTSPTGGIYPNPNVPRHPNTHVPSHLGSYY
How it was run: (§1)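 GST fusions of human transcription factors were expressed in yeast and captured with glutathione beads. Once given DNA barcodes and pooled alongside a tag-only sample, they were incubated for 30 min at room temperature with 200 nmole of a random double-stranded 16-mer DNA library in Tris/NaCl/DTT/glycerol buffer, then washed, crosslinked (0.1% formaldehyde), proximity-ligated, PCR-amplified and sequenced on an Illumina NextSeq500. The binding signal of each hexamer is its read frequency for a factor divided by its frequency for the tag-only sample.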

ELK1 = molecular target: T2, ELK1 (Homo sapiens, UniProt P19419 1-428); settings: protein: recombinant; tags: N-terminal GST; dsDNA, one strand shown
T2 sequence: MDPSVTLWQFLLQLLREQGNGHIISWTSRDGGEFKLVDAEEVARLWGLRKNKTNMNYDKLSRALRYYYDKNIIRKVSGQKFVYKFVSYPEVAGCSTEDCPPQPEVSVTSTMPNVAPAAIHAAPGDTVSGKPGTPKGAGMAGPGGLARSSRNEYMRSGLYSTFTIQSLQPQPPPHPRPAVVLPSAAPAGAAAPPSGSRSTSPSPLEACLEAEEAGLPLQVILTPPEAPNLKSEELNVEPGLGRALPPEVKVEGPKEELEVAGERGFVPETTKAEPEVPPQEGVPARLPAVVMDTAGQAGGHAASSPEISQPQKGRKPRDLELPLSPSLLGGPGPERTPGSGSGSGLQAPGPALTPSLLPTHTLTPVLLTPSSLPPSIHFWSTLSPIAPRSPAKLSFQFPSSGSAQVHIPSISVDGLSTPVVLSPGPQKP
How it was run: as §1

GABPA = molecular target: T3, GABPA (Homo sapiens, UniProt Q06546 1-454); settings: protein: recombinant; tags: N-terminal GST; dsDNA, one strand shown
T3 sequence: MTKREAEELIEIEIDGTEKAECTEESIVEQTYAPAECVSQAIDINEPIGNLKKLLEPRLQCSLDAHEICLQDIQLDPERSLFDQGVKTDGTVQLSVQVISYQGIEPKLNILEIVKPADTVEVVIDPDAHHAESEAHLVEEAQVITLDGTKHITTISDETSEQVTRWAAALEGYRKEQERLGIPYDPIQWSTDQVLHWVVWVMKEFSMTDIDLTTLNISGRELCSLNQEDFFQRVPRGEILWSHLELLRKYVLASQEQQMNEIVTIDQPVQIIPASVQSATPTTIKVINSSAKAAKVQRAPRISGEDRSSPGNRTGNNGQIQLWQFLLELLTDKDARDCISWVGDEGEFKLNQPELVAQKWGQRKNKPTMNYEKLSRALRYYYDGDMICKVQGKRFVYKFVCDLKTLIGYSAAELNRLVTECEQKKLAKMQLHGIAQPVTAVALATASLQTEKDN
How it was run: as §1

ERG = molecular target: T4, ERG (Homo sapiens, UniProt P11308 1-479); settings: protein: recombinant; tags: N-terminal GST; dsDNA, one strand shown
T4 sequence: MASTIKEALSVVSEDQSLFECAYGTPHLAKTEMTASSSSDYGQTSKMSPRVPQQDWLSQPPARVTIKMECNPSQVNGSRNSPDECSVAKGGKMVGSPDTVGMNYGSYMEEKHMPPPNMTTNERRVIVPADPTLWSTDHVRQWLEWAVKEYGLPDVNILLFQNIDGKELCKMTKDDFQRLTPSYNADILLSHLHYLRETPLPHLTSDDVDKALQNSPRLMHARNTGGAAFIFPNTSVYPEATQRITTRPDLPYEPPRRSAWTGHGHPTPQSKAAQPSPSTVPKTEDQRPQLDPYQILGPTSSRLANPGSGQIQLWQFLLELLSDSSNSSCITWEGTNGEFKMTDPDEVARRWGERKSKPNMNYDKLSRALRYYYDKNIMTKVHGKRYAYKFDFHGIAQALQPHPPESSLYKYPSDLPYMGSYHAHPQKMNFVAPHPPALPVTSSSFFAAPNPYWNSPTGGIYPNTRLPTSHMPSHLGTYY
How it was run: as §1

ELF1 = ELF1 (Homo sapiens, UniProt P32519 1-619); settings: protein: recombinant; tags: N-terminal GST; dsDNA, one strand shown
How it was run: as §1

EHF = molecular target: T5, EHF (Homo sapiens, UniProt Q9NZC4 1-300); settings: protein: recombinant; tags: N-terminal GST; dsDNA, one strand shown
T5 sequence: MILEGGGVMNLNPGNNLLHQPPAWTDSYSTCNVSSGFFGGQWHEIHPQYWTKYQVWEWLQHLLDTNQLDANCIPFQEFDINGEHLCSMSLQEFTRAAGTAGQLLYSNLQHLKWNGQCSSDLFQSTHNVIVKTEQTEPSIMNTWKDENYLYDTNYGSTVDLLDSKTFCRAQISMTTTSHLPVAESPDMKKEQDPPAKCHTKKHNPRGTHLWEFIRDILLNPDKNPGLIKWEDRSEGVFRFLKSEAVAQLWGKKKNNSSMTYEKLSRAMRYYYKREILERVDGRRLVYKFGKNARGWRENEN
How it was run: as §1

SPI1 = SPI1 (Homo sapiens, UniProt P17947 1-270); settings: protein: recombinant; tags: N-terminal GST; dsDNA, one strand shown
How it was run: as §1

SPIB = SPIB (Homo sapiens, UniProt Q01892 1-262); settings: protein: recombinant; tags: N-terminal GST; dsDNA, one strand shown
How it was run: as §1

ELK3 = molecular target: T6, ELK3 (Homo sapiens, UniProt P41970 1-407); settings: protein: recombinant; tags: N-terminal GST; dsDNA, one strand shown
T6 sequence: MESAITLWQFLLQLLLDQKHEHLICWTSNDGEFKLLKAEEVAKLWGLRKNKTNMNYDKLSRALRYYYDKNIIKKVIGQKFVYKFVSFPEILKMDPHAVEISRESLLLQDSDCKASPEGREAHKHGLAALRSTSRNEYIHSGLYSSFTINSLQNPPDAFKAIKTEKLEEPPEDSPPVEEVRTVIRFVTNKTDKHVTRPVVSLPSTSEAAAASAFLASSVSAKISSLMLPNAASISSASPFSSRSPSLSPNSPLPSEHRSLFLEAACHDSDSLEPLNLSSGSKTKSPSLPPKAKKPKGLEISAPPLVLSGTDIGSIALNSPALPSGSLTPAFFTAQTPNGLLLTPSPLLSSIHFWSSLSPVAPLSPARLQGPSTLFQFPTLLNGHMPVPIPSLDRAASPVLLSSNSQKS
How it was run: as §1

FEV = molecular target: T7, FEV (Homo sapiens, UniProt Q99581 1-238); settings: protein: recombinant; tags: N-terminal GST; dsDNA, one strand shown
T7 sequence: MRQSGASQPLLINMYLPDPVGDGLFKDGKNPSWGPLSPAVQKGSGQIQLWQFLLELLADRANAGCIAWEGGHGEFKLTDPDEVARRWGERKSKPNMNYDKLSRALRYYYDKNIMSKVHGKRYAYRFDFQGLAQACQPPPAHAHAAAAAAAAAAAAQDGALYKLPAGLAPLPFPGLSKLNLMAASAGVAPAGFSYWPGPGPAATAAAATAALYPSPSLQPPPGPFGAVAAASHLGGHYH
How it was run: as §1

ETV5 = ETV5 (Homo sapiens, UniProt P41161 1-510); settings: protein: recombinant; tags: N-terminal GST; dsDNA, one strand shown
How it was run: as §1

HSF1 = HSF1 (Homo sapiens, UniProt Q00613 1-529); settings: protein: recombinant; tags: N-terminal GST; chain copies: 3; dsDNA, one strand shown
How it was run: as §1

SPIC = molecular target: T8, SPIC (Homo sapiens, UniProt Q8N5J4 1-248); settings: protein: recombinant; tags: N-terminal GST; dsDNA, one strand shown
T8 sequence: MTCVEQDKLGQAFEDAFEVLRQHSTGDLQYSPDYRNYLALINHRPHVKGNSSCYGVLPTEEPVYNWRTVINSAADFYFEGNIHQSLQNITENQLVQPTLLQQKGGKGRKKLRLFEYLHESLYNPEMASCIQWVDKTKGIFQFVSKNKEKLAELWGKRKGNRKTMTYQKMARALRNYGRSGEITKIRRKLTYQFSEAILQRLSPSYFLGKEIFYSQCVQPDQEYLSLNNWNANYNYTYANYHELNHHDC
How it was run: as §1

ELF4 = ELF4 (Homo sapiens, UniProt Q99607 1-663); settings: protein: recombinant; tags: N-terminal GST; dsDNA, one strand shown
How it was run: as §1

ELK4 = molecular target: T9, ELK4 (Homo sapiens, UniProt P28324-2 1-405); settings: protein: recombinant; tags: N-terminal GST; dsDNA, one strand shown
T9 sequence: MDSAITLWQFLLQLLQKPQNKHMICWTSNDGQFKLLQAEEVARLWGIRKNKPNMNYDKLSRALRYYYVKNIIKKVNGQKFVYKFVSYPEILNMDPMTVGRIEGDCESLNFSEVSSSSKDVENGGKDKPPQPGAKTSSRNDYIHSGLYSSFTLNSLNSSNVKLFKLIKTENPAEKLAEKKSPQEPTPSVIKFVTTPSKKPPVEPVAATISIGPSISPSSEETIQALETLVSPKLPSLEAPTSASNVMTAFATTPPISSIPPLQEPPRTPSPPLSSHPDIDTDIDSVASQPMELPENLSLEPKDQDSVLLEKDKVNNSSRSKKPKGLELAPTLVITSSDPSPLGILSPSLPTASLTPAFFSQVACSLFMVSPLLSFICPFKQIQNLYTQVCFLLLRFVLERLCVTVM
How it was run: as §1

ETV2 = molecular target: T10, ETV2 (Homo sapiens, UniProt O00321 1-342); settings: protein: recombinant; tags: N-terminal GST; dsDNA, one strand shown
T10 sequence: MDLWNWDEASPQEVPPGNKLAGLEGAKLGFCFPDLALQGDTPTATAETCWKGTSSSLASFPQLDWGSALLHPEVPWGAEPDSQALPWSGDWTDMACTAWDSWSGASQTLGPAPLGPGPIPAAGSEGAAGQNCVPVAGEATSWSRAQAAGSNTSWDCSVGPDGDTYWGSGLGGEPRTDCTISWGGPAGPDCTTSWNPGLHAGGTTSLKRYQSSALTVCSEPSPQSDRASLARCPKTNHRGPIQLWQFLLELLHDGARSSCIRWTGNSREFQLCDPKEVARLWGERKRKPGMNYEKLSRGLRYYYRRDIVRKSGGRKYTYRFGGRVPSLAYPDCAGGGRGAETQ
How it was run: as §1

ELF3 = molecular target: T11, ELF3 (Homo sapiens, UniProt P78545 1-371); settings: protein: recombinant; tags: N-terminal GST; dsDNA, one strand shown
T11 sequence: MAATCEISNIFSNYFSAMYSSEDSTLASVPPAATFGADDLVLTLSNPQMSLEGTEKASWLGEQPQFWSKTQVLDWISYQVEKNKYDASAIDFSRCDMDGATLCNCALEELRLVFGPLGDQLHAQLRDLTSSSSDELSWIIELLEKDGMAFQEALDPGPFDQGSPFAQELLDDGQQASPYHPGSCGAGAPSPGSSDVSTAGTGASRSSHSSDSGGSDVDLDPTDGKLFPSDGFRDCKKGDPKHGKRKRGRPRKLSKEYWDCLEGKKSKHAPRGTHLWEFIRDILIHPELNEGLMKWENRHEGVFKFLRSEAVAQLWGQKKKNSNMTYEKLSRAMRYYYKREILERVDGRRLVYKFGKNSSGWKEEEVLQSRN
How it was run: as §1

CRX = CRX (Homo sapiens, UniProt O43186 1-299); settings: protein: recombinant; tags: N-terminal GST; dsDNA, one strand shown
How it was run: as §1

ETV1 = ETV1 (Homo sapiens, UniProt P50549 1-477); settings: protein: recombinant; tags: N-terminal GST; dsDNA, one strand shown
How it was run: as §1

ETV1, sequence (P50549 whole entry): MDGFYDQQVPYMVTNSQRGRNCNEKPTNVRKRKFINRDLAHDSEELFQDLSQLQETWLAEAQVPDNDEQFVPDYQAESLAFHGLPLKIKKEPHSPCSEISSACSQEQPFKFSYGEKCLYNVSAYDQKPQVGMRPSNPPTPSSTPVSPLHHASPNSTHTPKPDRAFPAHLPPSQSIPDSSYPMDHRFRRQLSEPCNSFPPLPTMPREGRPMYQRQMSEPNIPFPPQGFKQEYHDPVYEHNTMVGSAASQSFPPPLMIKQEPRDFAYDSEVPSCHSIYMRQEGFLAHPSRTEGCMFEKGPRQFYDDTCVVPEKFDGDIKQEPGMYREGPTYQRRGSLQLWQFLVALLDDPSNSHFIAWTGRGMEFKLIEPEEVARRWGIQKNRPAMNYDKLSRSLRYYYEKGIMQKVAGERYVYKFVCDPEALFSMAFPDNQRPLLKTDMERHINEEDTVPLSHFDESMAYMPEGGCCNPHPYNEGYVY
SPIB, sequence (Q01892 whole entry): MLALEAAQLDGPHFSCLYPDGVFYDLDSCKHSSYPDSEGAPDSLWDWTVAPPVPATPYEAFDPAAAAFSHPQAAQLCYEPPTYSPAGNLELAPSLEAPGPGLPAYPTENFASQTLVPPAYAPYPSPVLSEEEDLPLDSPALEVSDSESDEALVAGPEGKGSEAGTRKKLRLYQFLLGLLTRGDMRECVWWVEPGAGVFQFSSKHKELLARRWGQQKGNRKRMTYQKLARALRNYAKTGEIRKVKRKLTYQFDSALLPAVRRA
ETV5, sequence (P41161 whole entry): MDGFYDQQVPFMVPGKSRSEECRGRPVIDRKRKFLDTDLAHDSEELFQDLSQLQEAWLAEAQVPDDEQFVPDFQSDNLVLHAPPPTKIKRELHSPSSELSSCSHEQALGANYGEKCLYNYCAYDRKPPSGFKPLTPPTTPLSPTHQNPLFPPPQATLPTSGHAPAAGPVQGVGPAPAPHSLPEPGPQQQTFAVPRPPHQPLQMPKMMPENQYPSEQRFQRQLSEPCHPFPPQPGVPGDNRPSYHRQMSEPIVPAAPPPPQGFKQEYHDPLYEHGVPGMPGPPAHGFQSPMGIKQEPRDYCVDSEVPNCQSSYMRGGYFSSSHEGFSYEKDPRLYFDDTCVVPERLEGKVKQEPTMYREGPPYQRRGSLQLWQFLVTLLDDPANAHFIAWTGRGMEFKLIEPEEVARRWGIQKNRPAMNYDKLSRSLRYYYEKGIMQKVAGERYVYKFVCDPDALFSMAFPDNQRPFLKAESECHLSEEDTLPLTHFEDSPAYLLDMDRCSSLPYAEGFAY
HSF1, sequence (Q00613 whole entry): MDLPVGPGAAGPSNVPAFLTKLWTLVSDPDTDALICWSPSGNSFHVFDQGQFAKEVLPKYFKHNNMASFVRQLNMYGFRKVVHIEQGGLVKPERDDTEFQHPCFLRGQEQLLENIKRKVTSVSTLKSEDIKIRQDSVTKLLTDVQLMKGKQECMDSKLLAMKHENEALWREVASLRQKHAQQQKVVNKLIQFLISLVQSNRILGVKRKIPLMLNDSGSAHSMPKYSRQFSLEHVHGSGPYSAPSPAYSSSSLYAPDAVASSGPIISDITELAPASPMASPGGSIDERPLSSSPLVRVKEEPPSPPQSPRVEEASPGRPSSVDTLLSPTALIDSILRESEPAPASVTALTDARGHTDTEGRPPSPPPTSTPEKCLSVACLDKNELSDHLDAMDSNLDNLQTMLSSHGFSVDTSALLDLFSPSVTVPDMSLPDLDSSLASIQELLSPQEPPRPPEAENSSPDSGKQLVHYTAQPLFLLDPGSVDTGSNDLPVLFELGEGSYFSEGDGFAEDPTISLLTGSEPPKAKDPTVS
ELF4, sequence (Q99607 whole entry): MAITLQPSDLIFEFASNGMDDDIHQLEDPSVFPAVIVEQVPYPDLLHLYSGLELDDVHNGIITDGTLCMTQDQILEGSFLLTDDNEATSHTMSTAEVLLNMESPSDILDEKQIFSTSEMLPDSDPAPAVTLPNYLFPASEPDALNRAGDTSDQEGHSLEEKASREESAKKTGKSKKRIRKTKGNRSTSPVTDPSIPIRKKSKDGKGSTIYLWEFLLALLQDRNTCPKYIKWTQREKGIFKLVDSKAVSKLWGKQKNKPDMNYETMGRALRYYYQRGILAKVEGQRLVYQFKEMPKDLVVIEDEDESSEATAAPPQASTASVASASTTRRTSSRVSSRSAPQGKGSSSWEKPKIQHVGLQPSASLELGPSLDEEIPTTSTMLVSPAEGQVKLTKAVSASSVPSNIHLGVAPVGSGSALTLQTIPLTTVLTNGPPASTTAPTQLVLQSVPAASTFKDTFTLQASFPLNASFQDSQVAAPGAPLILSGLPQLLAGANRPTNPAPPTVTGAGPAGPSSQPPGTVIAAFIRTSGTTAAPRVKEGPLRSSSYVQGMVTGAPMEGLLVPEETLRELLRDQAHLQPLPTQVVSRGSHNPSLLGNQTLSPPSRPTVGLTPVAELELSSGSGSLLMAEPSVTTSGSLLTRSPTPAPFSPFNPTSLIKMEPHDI
CRX, sequence (O43186 whole entry): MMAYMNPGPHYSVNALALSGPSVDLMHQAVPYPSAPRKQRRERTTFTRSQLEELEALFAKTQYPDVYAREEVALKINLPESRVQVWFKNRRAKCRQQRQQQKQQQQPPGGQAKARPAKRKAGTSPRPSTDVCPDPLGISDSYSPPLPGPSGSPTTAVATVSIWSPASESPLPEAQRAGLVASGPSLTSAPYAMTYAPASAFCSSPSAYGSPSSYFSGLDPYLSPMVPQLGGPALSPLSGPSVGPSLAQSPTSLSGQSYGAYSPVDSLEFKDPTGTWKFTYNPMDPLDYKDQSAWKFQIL
ELF1, sequence (P32519 whole entry): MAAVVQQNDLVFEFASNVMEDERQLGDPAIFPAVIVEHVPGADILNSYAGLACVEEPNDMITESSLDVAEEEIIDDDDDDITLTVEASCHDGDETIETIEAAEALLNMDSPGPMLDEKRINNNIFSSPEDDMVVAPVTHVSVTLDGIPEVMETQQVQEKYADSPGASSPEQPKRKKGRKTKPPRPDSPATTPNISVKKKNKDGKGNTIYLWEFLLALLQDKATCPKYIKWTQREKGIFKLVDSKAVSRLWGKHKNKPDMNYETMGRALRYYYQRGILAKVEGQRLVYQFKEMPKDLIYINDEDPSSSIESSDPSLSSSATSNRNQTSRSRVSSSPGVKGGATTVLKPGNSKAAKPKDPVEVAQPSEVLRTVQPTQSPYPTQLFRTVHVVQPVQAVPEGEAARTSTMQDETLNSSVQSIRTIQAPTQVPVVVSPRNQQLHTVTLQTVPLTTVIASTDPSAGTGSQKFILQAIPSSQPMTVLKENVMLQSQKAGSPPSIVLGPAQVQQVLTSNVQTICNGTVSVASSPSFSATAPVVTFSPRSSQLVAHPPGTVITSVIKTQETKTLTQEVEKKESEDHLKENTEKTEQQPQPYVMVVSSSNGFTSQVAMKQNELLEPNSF

GTCTCC
binding signal (FLI1): 1.45 fold enrichment (6-mer frequency, TF over GST control) | binding signal (ELK1): 1.5 fold enrichment (6-mer frequency, TF over GST control) | binding signal (GABPA): 1.52 fold enrichment (6-mer frequency, TF over GST control) | binding signal (ERG): 1.26 fold enrichment (6-mer frequency, TF over GST control) | binding signal (ELF1): 1.39 fold enrichment (6-mer frequency, TF over GST control) | binding signal (EHF): 1.4 fold enrichment (6-mer frequency, TF over GST control) | binding signal (SPI1): 1.52 fold enrichment (6-mer frequency, TF over GST control) | binding signal (SPIB): 1.43 fold enrichment (6-mer frequency, TF over GST control) | binding signal (ELK3): 1.56 fold enrichment (6-mer frequency, TF over GST control) | binding signal (FEV): 1.53 fold enrichment (6-mer frequency, TF over GST control) | binding signal (ETV5): 1.46 fold enrichment (6-mer frequency, TF over GST control) | binding signal (HSF1): 1.15 fold enrichment (6-mer frequency, TF over GST control) | binding signal (SPIC): 1.32 fold enrichment (6-mer frequency, TF over GST control) | binding signal (ELF4): 1.43 fold enrichment (6-mer frequency, TF over GST control) | binding signal (ELK4): 1.46 fold enrichment (6-mer frequency, TF over GST control) | binding signal (ETV2): 1.38 fold enrichment (6-mer frequency, TF over GST control) | binding signal (ELF3): 1.46 fold enrichment (6-mer frequency, TF over GST control) | binding signal (CRX): 1.04 fold enrichment (6-mer frequency, TF over GST control) | binding signal (ETV1): 1.37 fold enrichment (6-mer frequency, TF over GST control)
